About 2,700 (4%) of roughly 68,000 compounds showed an effect of 50% or more. Shown is part of a subset that was picked to be rich in strong results.
system: Plasmodium berghei; experiment: Screen against P. berghei liver stage (PbLuc), transformed with Luciferase, at 2uM; type: functional, HepG2; conditions: tested at 2 uM

Row | Structure (SMILES) | INHIBITION [%]
1 | CCn1c(C)nnc1CN(C)C1CCN(Cc2sc(C)nc2C)C1 (stereo not given) | 65.3
2 | CC1CCc2nc(NS(=O)(=O)c3cnn(C)c3)sc2C1 (stereo not given) | 54.52
3 | CC(=O)c1cccc(NC(=O)Cn2cnc(-c3ccccc3)cc2=O)c1 | 3.11
4 | Cc1cc(C)n(CC2CCCN2C(=O)Cc2c(C)nn(C)c2C)n1 (stereo not given) | -15.05
5 | CCc1nnsc1C(=O)NC1CCN(CCOc2ccc(Br)cc2)CC1 | 62.51
6 | COc1nc2c(cc1C(=O)N1C[C@@H](N)C[C@H]1C(=O)NC(C)C)CCC2 | 63.17
7 | COc1ccccc1OCC(=O)NCC(O)(c1ccccc1)C1CC1 (stereo not given) | 22.75
8 | Nc1no[n+]([O-])c1C(=O)NCc1ccccn1 | -18.45
9 | Cc1ncccc1C(=O)Nc1cccc(Cn2ccccc2=O)c1 | 45.67
10 | CCS(=O)(=O)CCN1CCC(N(C)Cc2ncc(C)o2)C1 (stereo not given) | 31.55
11 | CCN(CC)CCN(C)c1nc(-c2ccc(Cl)cc2)nc2c1CNC2 | 81.59
12 | COc1ccc(NC(=O)NCC(O)c2ccc(F)cc2F)c(OC)c1 (stereo not given) | 47.72
13 | O=C(c1ccc(=O)[nH]n1)N1CCCC(O)(CN2CCC(F)(F)CC2)CC1 (stereo not given) | 23.7
14 | N#Cc1ccccc1N1CC2(CCCCN2CC2CC2)CC1=O (stereo not given) | -47.71
15 | CC(C)c1nc2c(n1C)CCN(CC(=O)Nc1ccnn1C(C)C)C2 | -42.83
16 | Cc1ccc(F)cc1NC(=O)NCC(C)N1CCOCC1 (stereo not given) | -0.54
17 | COc1ccnc(NC2CCN(CC(=O)N3CCCC3)CC2)n1 | 72.05
18 | O=S(=O)(Cc1ccc(F)c(Cl)c1)NC(CO)c1ccco1 (stereo not given) | 26.62
19 | CCOc1ncccc1CNCc1c(C)nn(C)c1N(C)C | 47.87
20 | COCCN(C(=O)c1nc(-c2ccco2)sc1C)C1CC1 | -7.16
21 | COc1nccc(N2CC[C@H](CO)[C@@H](O)C2)c1C#N | 5.38
22 | CS(=O)(=O)CCCNC1(c2cccc(Cl)c2)CCCC1 | 17.2
23 | CCC1=N[C@@]2(CC[C@@H]3CN(Cc4ccc(Cl)cc4)C[C@@H]32)C(=O)N1C | 17.51
24 | OCc1n[nH]c(-c2ccc(F)cc2)n1 | 27.8
25 | Cc1nn(C2CCS(=O)(=O)C2)c(O)c1Cc1ccccc1Cl (stereo not given) | -0.89

Row | Structure (SMILES) | INHIBITION [%]
26 | O=C(c1ccc(F)c(F)c1)N1C[C@H]2CNC[C@H]2C1 | -9.69
27 | COc1ccc(OC)c(CNC(=O)N2CCC(n3cncn3)CC2)c1 | 3.06
28 | Cc1nc(CN(C)C2CCN(Cc3nc4ccccc4n3C)C2)no1 (stereo not given) | -2.87
29 | Cc1nc2c(cc1C(=O)O)CCN(CC1CC1)CC2 | -14.21
30 | COCCN1CCC(C(=O)N(C)CCOc2ccc(C)cc2Cl)C1 (stereo not given) | -23.16
31 | CCOCCOC(C)C(=O)Nc1ccc2ccn(CCN(C)C)c2c1 (stereo not given) | 27.32
32 | O=c1[nH]c2cn(-c3cccc(F)c3)c(=O)n2n1Cc1ccc(Cl)cc1 | 5.87
33 | CO[C@H]1CCN(C(=O)c2cc(C)on2)C[C@@H]1Cc1ccccc1 | 59.5
34 | Cc1ccc2[nH]c(CN(C)c3cc(CCN)nc(C)n3)nc2c1 | -56.42
35 | Cc1ccc(-c2nc(CN3CCc4nn(C)c(=O)cc4C3)co2)cc1 | 62.46
36 | c1ccc2oc(CCCN3CCOC(Cn4cccn4)C3)nc2c1 (stereo not given) | 14.11
37 | COc1ccc(C(C)NCc2ccc(OC)c(OC)c2OC)cc1F (stereo not given) | -6.67
38 | CC(=O)N1CC[C@@H]2CN(Cc3ccncc3)S(=O)(=O)[C@@H]2CC1 | -66.17
39 | Cc1nc(CN2C[C@@H]3COC[C@]3(COCC(=O)N(C)C)C2)cs1 | 23.09
40 | CSc1ccc(-c2nc(CN3CCC(NC(C)=O)C3)c(C)o2)cc1 (stereo not given) | 52.77
41 | CN1CCc2nc(C3CCCN(S(=O)(=O)N4CCCC4)C3)ncc2C1 (stereo not given) | -1.51
42 | COc1cccc(OCC2CCCN(C(=O)Cc3cccc(O)c3)C2)c1 (stereo not given) | 79.21
43 | CC(C)CC(O)C1CCN(C(=O)c2ccc(C(C)C)[nH]c2=O)CC1 (stereo not given) | -25.72
44 | O=C(Nc1ccc(F)c(Br)c1)N1CCCC1 | -5.87
45 | COc1cccc(S(=O)(=O)NC(=O)CCC2CCCC2)c1 | 37.68
46 | CNc1cc2c(nn1)CCN(C(=O)c1cc(C)n(C3CC3)c1C)C2 | 26.06
47 | Cn1cc(C(=O)NCc2ccc(N3CCCC3)nc2)ccc1=O | -0.05
48 | Cc1ccc(S(=O)(=O)NCCNC(=O)c2cncnc2C)cc1 | 55.25
49 | Cc1ccc(-c2ncc(C(=O)N3CCCN4CCC[C@H]4C3)c(O)n2)cc1 | 32.26
50 | CNC(=O)CCOC(=O)c1cccc(-n2ccc(C(F)(F)F)n2)c1 | 13.1

Row | Structure (SMILES) | INHIBITION [%]
51 | CCN(Cc1cc(F)c(OC)c(Cl)c1)Cc1nc(COC)no1 | -20.98
52 | CC(C)c1noc(CN2CCOCC2C)n1 (stereo not given) | 27.86
53 | CC(Cn1cc(Br)cn1)C(=O)Nc1ccc(Cl)cn1 (stereo not given) | 29.12
54 | Cn1cc(C(=O)CC2CCCN2C(=O)c2ccc(Cl)cn2)cn1 (stereo not given) | 24.55
55 | O=C(NCC(F)(F)F)c1ccc(-c2ccco2)[nH]c1=O | -5.09
56 | O=C(c1ccccn1)N1CCCC(c2nccn2CC2CCC2)C1 (stereo not given) | 14.41
57 | CC1(C(=O)NCc2cccnc2Oc2ccc(F)cc2F)CCCNC1 (stereo not given) | -20.29
58 | Cc1nc(-c2cc(Cl)cc3c2OC(CN)C3)c[nH]1 (stereo not given) | 26.74
59 | CN(CCc1ccccn1)C(=O)c1cnn(-c2ccccc2F)c1N | 4
60 | COc1cccc(-c2cc(NCC(=O)O)nc3[nH]ccc23)n1 | 74.44
61 | COc1cc(OC)cc(C(=O)NCCCNc2ncccn2)c1 | 57.75
62 | O=C(CC1CCCO1)NCc1ccc(Br)cc1F (stereo not given) | -7.89
63 | OC(CN1CCN(CCOCC(F)(F)F)CC1)c1ccccc1 (stereo not given) | 25.35
64 | Cc1cc(C)c(Cn2cncn2)cc1CN1CC[C@H](CO)[C@@H](O)C1 | -64.63
65 | Cc1cnn(C2CCCN(C(=O)c3ccccc3-n3cnnn3)C2)c1 (stereo not given) | -31.16
66 | O=C(C1CN(CC2CC2)CC12CCOCC2)N1CCCC1 (stereo not given) | 31.41
67 | CC(Cc1ccc2c(c1)OCO2)c1cn(CCN2CCCC2)nn1 (stereo not given) | 69.71
68 | CC(C)NC(=O)C1CN(C(=O)N(C)C)CC12CCOCC2 (stereo not given) | 58.87
69 | COC(=O)CC(NC(=O)c1ccc(OC)cc1OC)c1cccs1 (stereo not given) | 27.47
70 | Cn1ccnc1SCCNC1CCN(c2ncccn2)CC1 | 50.98
71 | CCSCc1ccnc(NC(=O)C2CCOC2)c1 (stereo not given) | 51.27
72 | c1csc(CN2C[C@@H]3OCCN(CC4CCCO4)[C@@H]3C2)c1 (stereo not given in full) | 20.13
73 | O=C(NCc1ccnc(OCC(F)(F)F)c1)NCC1CCOC1 (stereo not given) | -3.72
74 | CSc1nccc(N2CCN(C)C3(CCC(=O)N(CC4CC4)CC3)C2)n1 (stereo not given) | 55.4
75 | Cc1ncccc1C(=O)Nc1ccc2ccn(CCN(C)C)c2c1 | 10.23

Row | Structure (SMILES) | INHIBITION [%]
76 | Cc1cccc(CN2CCCCC23CCNC3)n1 (stereo not given) | 22.16
77 | CCN(c1ccc(C(=O)N2CCCC(C)C2)cc1)S(=O)(=O)CC (stereo not given) | -2.82
78 | COCC1CC2(CCN(Cc3cccc(C#N)c3)CC2)CN1C(C)C (stereo not given) | -52.61
79 | COc1ccc(F)cc1S(=O)(=O)N1CCC(OC)CC1 | 28.55
80 | CC(Cn1ccnc1)NC(=O)NCCN1CCCCCC1=O (stereo not given) | 17.18
81 | Cc1cccc(N2CCN(C(=O)NC(C)c3nncn3C)CC2)c1C (stereo not given) | 38.76
82 | CCN(C(=O)NCc1ccccc1OC(F)F)C(C)c1cccnc1 (stereo not given) | 38.67
83 | Cc1ncc(CN2CCC(O)(c3ccccc3F)CC2)cn1 | 4.19
84 | Cc1ccccc1CN(CCN(C)C)Cc1ccc(O)c(C(=O)O)c1 | 56.76
85 | O=C1O[C@@H]2CN(C3CCOCC3)C[C@@H]2N1CCCc1ccc(F)cc1 | -23.46
86 | Cn1cc(CN2CCC(c3ncc(Cl)cc3S(C)(=O)=O)CC2)cn1 | 22.95
87 | Cc1nc(CN(C)C2CCN(CCc3cnn(C)c3)C2)no1 (stereo not given) | 31.7
88 | CCc1n[nH]c(C2CN(CCCS(C)(=O)=O)CCO2)n1 (stereo not given) | 24.65
89 | c1ccc(CN2CCC3(CC2)CC(Nc2nccs2)CO3)nc1 (stereo not given) | -14.97
90 | O=C(Nc1ccccc1C(=O)NCCN1CCOCC1)c1ccco1 | -4.93
91 | O=C(Cn1ccc(=O)[nH]c1=O)NCc1cccnc1OCC(F)(F)F | 51.76
92 | CCn1nc(C)c(S(=O)(=O)Nc2cccc(C(=O)O)c2C)c1C | -4.15
93 | Cc1nc2ccc(-n3ncnc3[C@@H]3CCCN3S(C)(=O)=O)cc2s1 | -35.1
94 | COc1cc(COCC2CCN(Cc3ccccn3)CC2)cc(OC)c1 | 5.98
95 | COCC(=O)N1CCN(S(=O)(=O)c2ccccc2)[C@H]2CS(=O)(=O)C[C@H]21 | 15.75
96 | O=C(Nc1nnn[nH]1)c1ccc(I)c(F)c1 | 15.2
97 | CC(=O)N(C)Cc1ccccc1NCc1c(C)noc1C | 47.68
98 | Cn1ccnc1CN1CCN(CC(O)c2ccc(F)cc2)CC1 (stereo not given) | -10.66
99 | O=C(c1cccc2ncccc12)N1CCCC(n2ccnc2)C1 (stereo not given) | 43.85
100 | Cc1cc(C2CCCN2C(=O)CN2CCc3ccccc32)on1 (stereo not given) | 18.37

From ChEMBL document CHEMBL4513216, “Probing the Open Global Health Chemical Diversity Library for Multistage-Active Starting Points for Next-Generation Antimalarials” (ACS Infect Dis, 2020)
